From PubChem BioAssay (NCATS) come the findings set out here.

Each structure is given as a SMILES string. Values without a mark were called inactive. Records with an inconclusive call do not appear. The source made the active and inactive calls. Unless noted, calls come from the whole dose curve; as a rule, active = well fitted curve in either direction with a large enough effect (not every such curve was filed as active); inconclusive = small, poorly fitted or top-dose-only effect, or another doubt; inactive = flat fitted curve, though single readings scatter. Bounds are passed on as bounds.

The target of experiment [1] is Lysosomal acid glucosylceramidase (Homo sapiens) (UniProt P04062). Nature of the experiment: Glucocerebrosidase-p2 (AID 348; in the data active = potency below about 10 µM; note: potency is the fitted concentration of half-maximal effect). The settings on record: purified GBA, blue fluorogenic substrate, 40 min. A digest of the protocol:
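Compounds titrated from 0.6 nM upwards against 0.2 nM enzyme in pH 5.9 citric acid/KH2PO4, taurocholate, tween-20; blue fluorogenic substrate 80 uM, 40 min room temperature, stopped and read Ex 365/Em 440 for AC50.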

Experiment [2] is described as follows: AP1 Signaling Pathway (AID 357).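 Note: ME-180 reporter cells stimulated with EGF at its EC50 level; % is set by controls: 0 for no effect and ±100 for the full control effect.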 Particulars: ME-180 AP-1-bla reporter, EGF-induced, beta-lactamase ratio, 5 h; at 7.69 µM (top of the series) unless noted. The essentials: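 A ratiometric CCF4 readout (405 nm excitation; 460 and 530 nm emission) quantified AP-1-driven beta-lactamase in ME-180 cells after 5 h with compound and EC50 EGF; AC50 values were derived for activators and inhibitors.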

Experiment [3] has as its target Cytochrome P450 1A2 (Homo sapiens) (UniProt P05177). Briefly: p450-cyp1a2 (AID 410; calls by dose curve; note: potency is the fitted concentration of half-maximal effect). Particulars: recombinant CYP1A2, luciferin-ME demethylation, luminescence; series mostly up to 11.4 µM. A digest of the protocol: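 20nM CYP1A2 with 100uM Luciferin-ME (at Km) in 100mM KPO4; compound preincubated 10 min, NADPH regeneration added, 60 min at room temperature. Luciferin quantified by luminescence after detection reagent; normalized to 57 uM furafylline.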

Experiment [4] in a line: NFAT Signaling Pathway (AID 444).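 Note: carbachol stimulus at about its EC50 of 1 µM final; % is set by controls: 0 for no effect and ±100 for the full control effect.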 Particulars: Jurkat NFAT-bla M1, carbachol, beta-lactamase ratio, 5 h; at 7.69 µM (top of the series) unless noted. The essentials: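 Jurkat cells with NFAT-driven β-lactamase reporter and co-expressed M1 receptor, stimulated with carbachol (final 1 uM, ~EC50), compound titration, 5 h at 37 °C. CCF4 loaded 1 h at RT; 460/530 nm ratio gave %activity and AC50.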

The nature of experiment [5]: Stat Signaling Pathway (AID 446).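 Note: ME-180 cervical cancer cells given 40 pM IL-6 alongside compound; SIE-controlled beta-lactamase reporter measured as 460/530 nm FRET emission ratio; % is set by controls: 0 for no effect and ±100 for the full control effect.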 Particulars: ME-180 SIE beta-lactamase reporter, IL-6 stimulated, 5 h; at 7.69 µM (top of the series) unless noted. The essentials:
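Reporter line: ME-180 cervical carcinoma, SIE-beta-lactamase. Treatment: compound with 40 pM IL-6, 5 hrs, 37 C, in low-serum OPTI-MEM with 10 mM HEPES pH 7.3. Detection: 460/530 nm fluorescence.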

The target in experiment [6] is Glucocorticoid receptor (Homo sapiens) (UniProt P04150). Briefly: GR-GFP Redistribution (AID 450;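 active = compounds whose dose series gives a full or clear partial fitted curve of increased nuclear translocation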; note: potency is the fitted concentration of half-maximal effect). Particulars: U2OS GR-GFP nuclear translocation, laser cytometry, 2 h.
Chain of Glucocorticoid receptor (Homo sapiens) (P04150 whole entry, looked up): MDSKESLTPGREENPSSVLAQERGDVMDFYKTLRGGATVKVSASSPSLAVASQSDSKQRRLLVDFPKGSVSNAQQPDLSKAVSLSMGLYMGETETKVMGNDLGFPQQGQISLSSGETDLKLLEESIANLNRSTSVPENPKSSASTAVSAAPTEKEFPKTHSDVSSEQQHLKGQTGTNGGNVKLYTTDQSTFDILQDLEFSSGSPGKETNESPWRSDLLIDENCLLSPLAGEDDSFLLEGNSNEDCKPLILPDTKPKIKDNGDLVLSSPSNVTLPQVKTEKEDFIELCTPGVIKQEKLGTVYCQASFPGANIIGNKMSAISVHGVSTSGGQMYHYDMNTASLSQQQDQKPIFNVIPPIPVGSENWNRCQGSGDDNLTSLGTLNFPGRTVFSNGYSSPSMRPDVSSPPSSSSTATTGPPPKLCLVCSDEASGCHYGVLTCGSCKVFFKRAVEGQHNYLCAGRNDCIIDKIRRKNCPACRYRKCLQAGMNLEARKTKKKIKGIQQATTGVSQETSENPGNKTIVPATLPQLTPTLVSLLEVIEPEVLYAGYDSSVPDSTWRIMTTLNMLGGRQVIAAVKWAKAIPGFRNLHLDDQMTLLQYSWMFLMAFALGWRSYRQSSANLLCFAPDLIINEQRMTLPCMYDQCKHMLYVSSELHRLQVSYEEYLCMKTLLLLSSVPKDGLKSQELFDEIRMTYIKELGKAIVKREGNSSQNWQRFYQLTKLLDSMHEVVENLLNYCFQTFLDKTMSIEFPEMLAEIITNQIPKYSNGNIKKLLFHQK
For experiment [7] the target is unchanged. Nature of the experiment: GR-EFC Redistribution (AID 451; calls by dose curve; note: potency is the fitted concentration of half-maximal effect). The settings on record: CHO-K1 GR-EFC translocation, beta-gal luminescence, 2 h. A digest of the protocol:
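CHO-K1 cells expressing nuclear EA and GR-ED fragments of b-gal; compounds titrated up to 46 uM final, 2 h at 37 C. GR nuclear translocation read as complemented b-gal luminescence after 1 h RT detection.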

Experiment [8] deals with Mitogen-activated protein kinase 10 (Mus musculus) (UniProt Q61831). Briefly: JNK3 AlphaScreen Assay (AID 530).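 Note: kinase came from lysate of stimulated human HepG2 cells; signal reports phosphorylation of biotinylated GST-cJun 1-79 at Ser73 with 10 µM ATP; % is set by controls: 0 for no effect and ±100 for the full control effect.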 The settings on record: JNK3 lysate, c-Jun phosphorylation; series mostly up to 11.4 µM. A digest of the protocol:
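Pre-activated (IL-1β/TNFα) JNK3 in HepG2 lysates phosphorylates biotin-GST-cJun(1-79), 10 uM ATP; anti-phospho-cJun(Ser73) AlphaScreen read at room temperature, pH 7.6 Tris buffer. Compounds pre-incubated 15 min as titrations.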
In general terms: Bead proximity is the source of the signal in Alpha formats.

Experiment [9] deals with 3',5'-cyclic-AMP phosphodiesterase 4B (Homo sapiens) (UniProt Q07343). Briefly: qHTS Assay for Inhibitors of PDE-IV (AID 607; active = well fitted activation curve with a large enough effect in the main read-out, with a control signal flat, not every such curve was filed as active; note: % of control where 0% means no effect). Particulars: HEK293 ACTOne CNG channel cells, membrane potential fluorescence; series mostly up to 22.9 µM. The essentials: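 Cell-based read-out of cAMP via a modified cyclic nucleotide-gated channel and membrane potential dye (535/590 nm) in HEK293 cells expressing PDE4 endogenously. Compounds tested up to 22.9 uM final; 100 uM RO 20-1724 reference.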
Chain of 3',5'-cyclic-AMP phosphodiesterase 4B (Homo sapiens) (Q07343 whole entry, looked up): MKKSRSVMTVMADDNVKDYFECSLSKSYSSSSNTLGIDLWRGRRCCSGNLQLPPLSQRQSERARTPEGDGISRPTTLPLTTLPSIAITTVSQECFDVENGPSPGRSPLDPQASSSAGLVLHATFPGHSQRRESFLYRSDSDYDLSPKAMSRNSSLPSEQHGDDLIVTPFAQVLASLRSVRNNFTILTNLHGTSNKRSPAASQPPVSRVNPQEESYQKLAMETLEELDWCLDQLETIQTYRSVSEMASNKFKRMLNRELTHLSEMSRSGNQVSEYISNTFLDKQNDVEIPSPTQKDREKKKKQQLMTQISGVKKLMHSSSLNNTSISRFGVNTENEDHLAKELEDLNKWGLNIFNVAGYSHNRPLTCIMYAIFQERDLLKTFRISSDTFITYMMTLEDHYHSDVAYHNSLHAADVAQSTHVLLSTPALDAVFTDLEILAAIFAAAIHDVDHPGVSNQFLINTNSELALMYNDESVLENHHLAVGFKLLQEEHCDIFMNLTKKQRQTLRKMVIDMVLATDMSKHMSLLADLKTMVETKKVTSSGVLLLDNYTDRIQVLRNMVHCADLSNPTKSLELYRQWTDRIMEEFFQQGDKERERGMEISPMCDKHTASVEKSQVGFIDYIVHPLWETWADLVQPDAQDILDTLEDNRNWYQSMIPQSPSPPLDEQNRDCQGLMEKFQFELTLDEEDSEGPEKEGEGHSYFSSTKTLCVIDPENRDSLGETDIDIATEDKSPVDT
In general terms: qHTS replaces the single test concentration by a dilution series.

Chain of Lysosomal acid glucosylceramidase (Homo sapiens) (P04062 whole entry, looked up): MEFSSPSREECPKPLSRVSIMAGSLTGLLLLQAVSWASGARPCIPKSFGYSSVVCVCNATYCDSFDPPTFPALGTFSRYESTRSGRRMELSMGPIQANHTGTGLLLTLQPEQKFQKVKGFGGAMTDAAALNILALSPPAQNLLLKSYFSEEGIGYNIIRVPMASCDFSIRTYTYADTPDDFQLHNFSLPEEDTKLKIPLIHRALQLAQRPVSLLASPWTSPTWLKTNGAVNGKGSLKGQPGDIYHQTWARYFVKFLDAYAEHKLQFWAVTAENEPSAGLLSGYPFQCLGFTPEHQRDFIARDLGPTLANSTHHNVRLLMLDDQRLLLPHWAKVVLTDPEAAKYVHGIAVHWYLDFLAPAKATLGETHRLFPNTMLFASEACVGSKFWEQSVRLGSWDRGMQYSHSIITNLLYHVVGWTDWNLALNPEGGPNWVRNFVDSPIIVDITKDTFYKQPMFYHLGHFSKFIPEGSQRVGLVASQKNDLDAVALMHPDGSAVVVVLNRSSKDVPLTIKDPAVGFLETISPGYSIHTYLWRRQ
Chain of Cytochrome P450 1A2 (Homo sapiens) (P05177 whole entry, looked up): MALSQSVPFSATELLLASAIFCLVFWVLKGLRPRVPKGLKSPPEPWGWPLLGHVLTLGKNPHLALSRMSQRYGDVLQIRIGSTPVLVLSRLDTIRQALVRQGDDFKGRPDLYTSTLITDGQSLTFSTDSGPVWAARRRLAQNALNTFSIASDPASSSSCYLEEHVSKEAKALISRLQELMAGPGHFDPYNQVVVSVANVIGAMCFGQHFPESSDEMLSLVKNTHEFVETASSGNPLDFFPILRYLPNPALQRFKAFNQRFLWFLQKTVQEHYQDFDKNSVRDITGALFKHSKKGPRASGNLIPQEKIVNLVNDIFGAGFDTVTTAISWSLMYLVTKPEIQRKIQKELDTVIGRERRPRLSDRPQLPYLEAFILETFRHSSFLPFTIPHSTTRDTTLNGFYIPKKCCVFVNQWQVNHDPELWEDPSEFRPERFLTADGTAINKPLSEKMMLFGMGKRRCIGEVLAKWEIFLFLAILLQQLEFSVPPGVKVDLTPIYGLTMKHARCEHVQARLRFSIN

Take `CCC(=O)Nc1ncnc2ncn(C(=O)CC)c12`: the Potency in [1] is more than 11.4 µM; in experiment [6] it was more than 46 µM; in experiment [7], more than 9.22 µM. Further, the activity change, negative = inhibition in experiment [2] was 8.41%; in experiment [4] it was 1.71%. In addition, the Potency result in experiment [3], in [8] and in experiment [9] was “inactive” throughout. In addition, the activity, negative = inhibition in experiment [5] was 1.38%.
In the case of `CC(C)(C)CNCCO`, the Potency was more than 11.4 µM in experiment [1], more than 46 µM in experiment [6] and more than 9.22 µM in experiment [7]. Also, the activity change, negative = inhibition was -7.33% in [2], 6.2% [at 2.29 µM] in experiment [3] and 4.1% in experiment [4]. For the same molecule, the activity, negative = inhibition in [5] is 7.24%. Besides, the Potency result in experiment [8] and in experiment [9] was “inactive” throughout.
`O=C1[C@@H]2[C@@H]3C=C[C@H]([C@@H]2C(=O)N1CN1CCSCC1)[C@@H]1[C@@H]2C(=O)N(CN4CCSCC4)C(=O)[C@@H]2[C@H]31`: the Potency in experiment [1] is more than 11.4 µM; in experiment [6], more than 46 µM; in [7], more than 9.22 µM. In addition, the figures for the activity change, negative = inhibition in [2] and in experiment [4] were 11.7% and 5.4%, respectively. For the same molecule, the Potency result in experiment [3], in experiment [8] and in [9] was “inactive” in each case. Further, the activity, negative = inhibition in experiment [5] was -1.73%.
With `NCS(=O)(=O)O`, the Potency is more than 11.4 µM in [1], more than 46 µM in experiment [6] and more than 9.22 µM in [7]. The activity change, negative = inhibition in [2] is -4.59%; in experiment [3], -5.6% [at 2.29 µM]; in [4], 2.65%. Also, the activity, negative = inhibition in experiment [5] was -0.0948%. The Potency entry in [8] and in experiment [9] was “inactive” each time.
For `O=C(O)c1ccccc1C(=O)Nc1cc2c(cc1Br)-c1ccccc1C2=O`, the Potency is more than 11.4 µM in experiment [1], 0.631 µM (active) in experiment [3], more than 46 µM in experiment [6] and more than 9.22 µM in [7]. The activity change, negative = inhibition is -2.84% in [2] and 10.3% in experiment [4]. In experiment [5], the activity, negative = inhibition was -5.27%. For the same molecule, the Potency entry in experiment [8] and in experiment [9] was “inactive” throughout.
As to `O=C(O)[C@H](CCc1ccccc1)N1C(=O)c2ccccc2C1=O`, the values for the Potency in experiment [1], in [6] and in [7] were more than 11.4 µM, more than 46 µM and more than 9.22 µM, respectively. In addition, the values for the activity change, negative = inhibition in experiment [2], in experiment [3] and in experiment [4] were -11.9%, -9.6% [at 2.29 µM] and -3.82%, respectively. Moreover, the activity, negative = inhibition in experiment [5] is 8.91%. In addition, the Potency entry in experiment [8] and in experiment [9] was “inactive” each time.
Take `Oc1cc(O)c2c(c1)O[C@@H](c1ccc(O)c(O)c1)[C@H](O[C@@]1(c3cc(O)c(O)c(O)c3)Oc3cc(O)cc(O)c3[C@H](O)[C@@H]1O)C2`: the Potency in experiment [1] is more than 11.4 µM; in [6], more than 46 µM; in experiment [7], more than 9.22 µM. Also, the activity change, negative = inhibition in experiment [2] was 9.41%; in experiment [4] it was 13.8%. For the same molecule, the Potency entry in [3], in experiment [8] and in experiment [9] was “inactive” throughout. In addition, the activity, negative = inhibition in experiment [5] is -22.3%.
As to `CC(C)(N)C(=O)N[C@@H]1C(=O)N2[C@@H]1SC(C)(C)[C@H]2C(=O)O`, the values for the Potency in experiment [1], in [6] and in [7] were more than 11.4 µM, more than 46 µM and more than 9.22 µM, respectively. Moreover, the activity change, negative = inhibition is -6.43% in [2], 4.4% [at 2.29 µM] in experiment [3] and -0.727% in experiment [4]. Moreover, the activity, negative = inhibition in [5] was -0.982%. In addition, the Potency result in [8] and in experiment [9] was “inactive” in each case.
On to `O=C(O)c1nnsc1COCc1ccccc1`, for which the figures for the Potency in [1], in experiment [6] and in [7] were more than 11.4 µM, more than 46 µM and more than 9.22 µM, respectively. Further, the figures for the activity change, negative = inhibition in experiment [2] and in [4] were 6.35% and 6.97%, respectively. The Potency entry in [3], in experiment [8] and in experiment [9] was “inactive” each time. The activity, negative = inhibition in experiment [5] is 12.4%.
In the case of `O=C(O)c1ccc([N+]2=Cn3c(nc4ccccc43)C2)cc1`, the Potency in [1] was more than 11.4 µM; in experiment [3], 5.01 µM (active); in experiment [6], more than 46 µM; in experiment [7], more than 9.22 µM. In addition, the activity change, negative = inhibition is -0.795% in [2] and 9.31% in [4]. For the same molecule, in experiment [5], the activity, negative = inhibition was 0.556%. In addition, the Potency entry in experiment [8] and in experiment [9] was “inactive” in each case.
As for `Cc1cc2ccc(OC(=O)c3ccc(N=C(N)N)cc3)cc2oc1=O`, the Potency in experiment [1] is more than 11.4 µM; in experiment [3] it was 2.51 µM (active); in experiment [6], more than 46 µM; in experiment [7], more than 9.22 µM. In addition, the results for the activity change, negative = inhibition in experiment [2] and in [4] were 5.35% and -22.4%, respectively. Further, the activity, negative = inhibition in experiment [5] was -1.77%. For the same molecule, the Potency entry in [8] and in experiment [9] was “inactive” each time.
`CC(=O)O[C@H]1CC[C@@]2(C)[C@@H](CC[C@H]3[C@H]2CC(=O)[C@@]2(C)[C@@H]3C[C@H]3CC(C)=CC(=O)[C@H]32)C1`: the Potency in experiment [1] was more than 11.4 µM; in experiment [6], more than 46 µM; in experiment [7] it was more than 9.22 µM. The activity change, negative = inhibition in [2] was 5.01%; in experiment [3], -9% [at 2.29 µM]; in experiment [4], 22%. Further, the activity, negative = inhibition in experiment [5] is -1.11%. For the same molecule, the Potency entry in [8] and in experiment [9] was “inactive” each time.
Consider `O=S(=O)(C[C@H](O)C(Cl)(Cl)Cl)NNc1ccccc1`, for which the Potency is more than 11.4 µM in experiment [1], more than 46 µM in [6] and more than 9.22 µM in [7]. For the same molecule, the activity change, negative = inhibition in experiment [2] was -0.0496%; in [3] it was 0.8% [at 2.29 µM]; in experiment [4], 2.68%. For the same molecule, the activity, negative = inhibition in experiment [5] is 5.12%. For the same molecule, the Potency result in experiment [8] and in [9] was “inactive” in each case.
Take `OCCNc1ncnc2c1ncn2[C@@H]1O[C@@H](CO)[C@H](O)[C@@H]1O`: the Potency in [1] is more than 11.4 µM; in experiment [6] it was more than 46 µM; in experiment [7] it was more than 9.22 µM. Moreover, the activity change, negative = inhibition in experiment [2] was 3.21%; in experiment [4] it was 9.99%. For the same molecule, the Potency entry in [3], in experiment [8] and in [9] was “inactive” in each case. The activity, negative = inhibition in experiment [5] is 25.8%.
Take `CC(=NCC(=O)O)c1ccccc1`: the Potency was more than 11.4 µM in experiment [1], 3.98 µM (active) in experiment [3], more than 46 µM in experiment [6] and more than 9.22 µM in experiment [7]. Moreover, the activity change, negative = inhibition in experiment [2] is 0.333%; in [4], 13.9%. For the same molecule, in experiment [5], the activity, negative = inhibition is 1.76%. Moreover, the Potency entry in [8] and in experiment [9] was “inactive” each time.
